TGFb SMAD3 inh = blocks TGF-b signaling; HepG2 CAGA-GFP TGF-b/SMAD3 reporter, GFP fluorescence, 18 h; TGF-beta stimulated, 500 pg/mL final; Potency, µM (doses to about 46.1 µM), for the others: top-dose activity, negative = inhibition, hits mostly inhibitors; hit rate 1.2% among 410,000; AID 588855; note: % is set by controls: 0 for no effect and ±100 for the full control effect; nearly all actives have a fitted effect of over 65% in size
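HEPG2 CAGA-GFP, 1000 cells/well; 2 h settle, 37 C; cpd via pin tool; TGF-b 500 pg/mL final; 18 h, 37 C; GFP imaging ex488/em500-530; %Activity normalised to -TGF-b and +DMSO controls; CRC fit, curve class.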
HepG2 tox = kills HepG2 cells in TGF-b inhibitor counter-screen. hit rate 0.76% among 410,000. HepG2 CAGA-GFP viability, ATP luminescence, 18 h. Potency, µM (top dose mostly 46.1 µM), inactives show top-dose activity change, negative = cytotoxicity, usual class: cytotoxic. AID 588856
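CellTiter-Glo luminescence gave cytotoxicity after 18 hours at 37 degrees C. The cells were HepG2 CAGA-GFP in 1% FBS DMEM, stimulated with 500 pg/mL TGF-beta after compound addition. %Activity was normalised to no-cell wells (complete cell-killing) and DMSO (no toxicity), and curves were fitted and classified.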
S2 tox = reduces viability in counter-screen for ATXN expression inhibitors. S2 cells (HEK-293 line with an ATXN2-luciferase reporter) viability, CellTiter-Fluor protease fluorescence, 24 h. Potency, µM (highest dose often 56.7 µM), usual class: cytotoxic. hit rate 0.49% among 400,000. AID 651635; note: nearly all actives have a fitted effect of over 40% in size
Gal4-VP16 FLuc = counter-screen for ROR gamma inhibitors: Gal4-VP16 reporter | AID 2546 | hit rate 3.5% among 310,000 | Potency, µM (doses to about 53.6 µM), inactives show at the top dose activity, negative = inhibition, usual class: inhibitors | Drosophila S2 Gal4-VP16 UAS-luciferase, luminescence, 20 h;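 note: Gal4-VP16 expression switched on by copper sulfate through the metallothionein promoter; % is set by controls: 0 for no effect and ±100 for the full control effect; nearly all actives have a fitted effect of over 50% in size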
RORgamma inh = blocks mouse ROR gamma transcriptional activity; hit rate 5.4% among 310,000; P51450; Drosophila S2 Gal4-RORgamma UAS-luciferase reporter, 20 h; Potency, µM (highest dose often 53.6 µM), for the others: at the highest dose activity change, negative = inhibition, hits mostly inhibitors; note: % is set by controls: 0 for no effect and ±100 for the full control effect; nearly all actives have a fitted effect of over 60% in size
Target sequence (P51450 whole entry, looked up, the tested form may be a part): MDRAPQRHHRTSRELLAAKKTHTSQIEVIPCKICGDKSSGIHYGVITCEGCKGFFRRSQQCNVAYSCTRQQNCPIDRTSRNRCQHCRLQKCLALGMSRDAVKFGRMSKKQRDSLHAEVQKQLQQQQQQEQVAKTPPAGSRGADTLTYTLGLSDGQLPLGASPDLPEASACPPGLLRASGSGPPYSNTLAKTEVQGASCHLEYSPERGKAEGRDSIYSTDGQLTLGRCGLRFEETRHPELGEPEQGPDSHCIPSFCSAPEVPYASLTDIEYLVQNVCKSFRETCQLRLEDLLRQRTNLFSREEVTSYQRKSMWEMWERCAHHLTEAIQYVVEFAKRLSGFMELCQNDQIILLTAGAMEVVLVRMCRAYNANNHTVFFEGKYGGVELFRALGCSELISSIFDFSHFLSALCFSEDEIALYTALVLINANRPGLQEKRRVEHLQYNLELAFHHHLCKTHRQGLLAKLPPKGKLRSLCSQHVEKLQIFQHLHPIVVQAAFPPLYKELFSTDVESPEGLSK
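Stably transfected Drosophila Schneider cells are the test system, with ROR gamma fused to Gal4 and luciferase under UAS control; luminescence is read after 20 hr of 700 uM copper sulfate induction at ambient temperature.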
ATXN2 expr inh = reduces ATXN2 reporter expression in HEK-293 cells; HEK-293 ATXN2-luciferase reporter, luminescence, 24 h; Potency, µM (top dose mostly 57 µM), for the others: at the top dose activity change, negative = inhibition, usual class: inhibitors; hit rate 0.72% among 360,000; AID 1745845; note: % is set by controls: 0 for no effect and ±100 for the full control effect; nearly all actives have a fitted effect of over 55% in size
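ATXN2-luciferase reporter cells (luciferase flanked by upstream and downstream ATXN2 gene portions) were treated 24 h at 37 °C with compounds at up to 57 uM. SteadyGlo luminescence gave expression; GF-AFC fluorescence gave viability.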
* = called active by the depositor. Most compounds without a hit are left out; they make up all but 6.1% or so of the library. Calls come from the whole dose curve; as a rule, active = well fitted curve in the direction sought with a large enough effect; inconclusive = small, poorly fitted or top-dose-only effect, or another doubt; inactive = no such curve, though single readings can be large; an effect the other way counts as inactive or inconclusive. Potency is the fitted concentration of half-maximal effect.

What do the screens show for `Cc1ccc(S(=O)(=O)Nc2ccc(C(OC(=O)c3ccccc3[N+](=O)[O-])(C(F)(F)F)C(F)(F)F)cc2)cc1`?
TGFb SMAD3 inh: 10µM*; HepG2 tox: 10µM*; S2 tox: inactive; Gal4-VP16 FLuc: -3%; RORgamma inh: -7%; ATXN2 expr inh: -3%

How did CCOC(=O)c1c(NC(=S)NC(C)=O)sc(C)c1C do in these assays?
TGFb SMAD3 inh: -9%; HepG2 tox: 3%; S2 tox: inactive; Gal4-VP16 FLuc: 11µM*; RORgamma inh: 7.9µM*; ATXN2 expr inh: 1%

How did Cc1cc(C(=O)NC(=S)Nc2ccccc2N2CCCC2)ccc1[N+](=O)[O-] do in these assays?
TGFb SMAD3 inh: 10%; HepG2 tox: -14%; S2 tox: inactive; Gal4-VP16 FLuc: 3.2µM*; RORgamma inh: 2.5µM*; ATXN2 expr inh: 0%

How did Cn1nnc(NC(=S)NC(=O)c2ccco2)n1 do in these assays?
TGFb SMAD3 inh: inconclusive; HepG2 tox: -23%; S2 tox: inactive; Gal4-VP16 FLuc: 10µM*; RORgamma inh: inconclusive; ATXN2 expr inh: 3%

What do the screens show for `Cc1nn(-c2ccc(F)cc2)c(-n2cccc2)c1C(=O)NCCCN1CCN(c2cccc(Cl)c2)CC1`?
TGFb SMAD3 inh: 11µM*; HepG2 tox: 18µM*; S2 tox: inconclusive; ATXN2 expr inh: inconclusive

Results for CN(C)S(=O)(=O)c1ccc(-c2csc(N/N=C/c3ccc(O)cc3)n2)cc1 ?
TGFb SMAD3 inh: inconclusive; HepG2 tox: 13µM*; Gal4-VP16 FLuc: inconclusive; RORgamma inh: -20%; ATXN2 expr inh: inconclusive

How did O=C(CSc1n[nH]c(-c2ccccn2)n1)Nc1ccc(F)cc1 do in these assays?
TGFb SMAD3 inh: -1%; HepG2 tox: -22%; S2 tox: inactive; Gal4-VP16 FLuc: inconclusive; RORgamma inh: 7.9µM*; ATXN2 expr inh: inconclusive

Results for CC(C)(C)OC(=O)NCCc1nnc(SCc2ccccc2Cl)o1 ?
TGFb SMAD3 inh: -25%; HepG2 tox: -16%; S2 tox: inactive; Gal4-VP16 FLuc: 26%; RORgamma inh: 43%; ATXN2 expr inh: 5%

How did CCCCN1C(=O)C(=O)c2cc(Cl)ccc21 do in these assays?
TGFb SMAD3 inh: 13µM*; HepG2 tox: -86%; S2 tox: inconclusive; ATXN2 expr inh: inconclusive

What do the screens show for `Nc1ncnc2c1c(-c1cccc(OCc3ccccc3)c1)cn2C1CC(CN2CCCC2)C1` (centres undefined)?
ATXN2 expr inh: 31µM*

How did CN(C)c1cccc(-c2nnc(SCCCC#N)o2)c1 do in these assays?
TGFb SMAD3 inh: -15%; HepG2 tox: -3%; S2 tox: inactive; Gal4-VP16 FLuc: inconclusive; RORgamma inh: 11µM*; ATXN2 expr inh: -24%

What do the screens show for `CCCCCS(=O)(=O)CCCCCCCCCCn1c(-c2ccc(O)cc2)c(C)c2cc(O)ccc21`?
Gal4-VP16 FLuc: 20µM*; RORgamma inh: inconclusive

How did Cc1cccc(C(=O)NC(=S)N2CCN(C(=S)NC(=O)c3cccc(C)c3)CC2)c1 do in these assays?
TGFb SMAD3 inh: 8%; HepG2 tox: -20%; S2 tox: inactive; Gal4-VP16 FLuc: 0.79µM*; RORgamma inh: 0.79µM*; ATXN2 expr inh: -11%

Results for CC(C)(C)CC(C)(C)N=C1Nc2ccccc2NC12C[C@H]1CCC(=O)N3CC[C@@H](C2)[C@@H]13 (some centres undefined) ?
TGFb SMAD3 inh: inconclusive; HepG2 tox: -46%; S2 tox: inconclusive; ATXN2 expr inh: -2%

Results for CCOCCCNC(=O)C1CCN(c2cc(C)nc3c(-c4ccc(Cl)cc4)c(C)nn23)CC1 ?
TGFb SMAD3 inh: 0%; HepG2 tox: 2%; S2 tox: inactive; ATXN2 expr inh: 1%

What do the screens show for `O=C(Cc1nc2ccccc2[nH]1)N1CCC(n2c(C3CCC3)nc3cccnc32)CC1`?
S2 tox: inactive

Source: PubChem BioAssay
